# The whole screen tested about 370,000 compounds, of which about 4,100 (1.1%) were called active. The full list was thinned out, with actives kept by preference. Unmarked numbers belong to inactive results.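 Rule for the calls: active = inhibition above the mean over all tested compounds plus 3 SD (cut at about 3.6% in these data); inactive = the rest.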
# Test: relief of DAX-1 repression of SF-1 activity – cell-based, luminescence, SF-1 (NR5A1), full-length DAX-1, primary screen (AID 652010);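 note: 0% = DAX-1 cells with DMSO and 100% = cells lacking DAX-1 with DMSO; higher inhibition means more luminescence from relief of DAX-1 repression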
# Conditions: HEK293T StAR-luciferase reporter, SF-1/DAX-1 repression relief; at 6.8 µM; hits give high values
row,SMILES,inhibition
1,CCOC(=O)c1c(C)[nH]c(C2=NNC(=NC(C)COC)SC2)c1C (stereo unspecified),4.39% (active)
2,O=C(NCCc1ccc(F)cc1)c1ccc(S(=O)(=O)N2CCCCC2)cc1,-1.79%
3,Cc1csc(NC(=O)Nc2ccccc2[N+](=O)[O-])n1,4.06% (active)
4,CCN(CC)C(=O)CC[C@H]1CC[C@]2(CCCN(Cc3ccc(Cl)cc3)C2)O1,-0.32%
5,CCCCSc1nnc(-c2ccc(NC(=O)CC)cc2)n1C,-0.29%
6,CCOC(=O)N1CCN(C(=O)C[C@H]2C[C@@]3(C(=O)OC)C(=C[C@H](C4CCCC4)O[C@@H]3C)N(Cc3ccccc3)C2=O)CC1,-0.29%
7,CC(c1ccc(N)cc1)c1cn(C)c2ccccc12 (stereo unspecified),-0.01%
8,COc1cc(Cl)ccc1OCc1cc(C(=O)N2CC[C@@H]3CCCC[C@H]3C2)no1,3.53%
9,COc1ccc(Nc2nc(N)nc(CSC(=S)N3CCC(C)CC3)n2)cc1,0.59%
10,O=C(NCCN1C(=O)S/C(=C\c2cccnc2)C1=O)c1ccc(S(=O)(=O)N2CCCC2)cc1,-0.2%
11,COc1cccc(/C=C2\CC3(OC(C)=O)CCCN2C3)c1 (stereo unspecified),1.86%
12,O=S1(=O)c2c(NCc3ccco3)cccc2Oc2ccccc2CN1Cc1cn(Cc2cccc(C(F)(F)F)c2)nn1,-0.91%
13,O=S1(=O)c2ccc(Br)cc2OC[C@@H](Cc2ccccc2)N1Cc1cn(Cc2ccco2)nn1,-0.91%
14,Cc1ccc(NC(=O)N2c3ccccc3SC2c2ccco2)c(C)c1 (stereo unspecified),-1.05%
15,CC(C)(C)NS(=O)(=O)c1ccc(NC(=O)C2CCCO2)cc1 (stereo unspecified),-0.07%
16,C/C(Cc1ccccc1)=N\NC(=O)CNC(=O)c1ccc2c(c1)OCCO2,0.38%
17,CSc1ccc(C=Nn2c(-c3ccc(F)cc3)n[nH]c2=S)cc1,-1.55%
18,O=C1CCC2(CCC(c3ccc(Cl)cc3)CC2)N1CCO (stereo unspecified),-1.36%
19,NC(=O)c1ccsc1NC(=O)COC(=O)Cc1n[nH]c(=O)c2ccccc12,1.46%

row,SMILES,inhibition
1,CC(CCN1CCC(C(O)(c2ccccc2)c2ccccc2)CC1)Oc1ccc([N+](=O)[O-])cc1Cl (stereo unspecified),-0.6%
2,O=C(NCCCCCCCCCNC(=O)C(F)(F)F)C(F)(F)F,0.58%
3,Cc1c(C(=O)NC2CCCCC2)oc2ccccc12,0.4%
4,CC(=O)c1cc(-c2ccc3ccccc3c2)c(=O)n2c1CCC2,-1.52%
5,O=C(CCS(=O)(=O)c1cccc2nsnc12)N1CCN(c2ccccc2F)CC1,0.3%
6,O=C(Nc1ccccc1)c1ccccc1Br,4.1% (active)
7,COc1cc(/C=C/C(=O)Nc2ccc(OC)c(S(=O)(=O)N3CCOCC3)c2)ccc1OCC#N,-2.07%
8,Cc1cccc(NC(=S)N2CCC(C(=O)c3ccc(F)cc3)CC2)c1,0.4%
9,Cc1ccc(NC(=O)Nc2cc(C)nn2-c2ccccc2)cc1,-0.81%
10,Cc1ccccc1OCC(=O)Nc1ccc(N2CCN(C(=O)C(C)C)CC2)c(Cl)c1,-2.45%
11,COc1ccc(C(C)(O)c2nc(-c3cc(F)cc(F)c3)cs2)cc1 (stereo unspecified),-0.31%
12,COc1cccc(NS(=O)(=O)c2ccc(-c3coc(C)n3)cc2)c1,-0.43%
13,O=C(c1cc(C2CCCCN2S(=O)(=O)c2ccccc2)on1)N1CCOCC1 (stereo unspecified),-1.39%
14,COC(=O)c1ccc2nc(-c3ccc(F)cc3)c(Cc3ccc(C)cc3)n2c1,0.98%
15,O=C(NC1CCC1)c1ccc(C#CC2CC2)cn1,3.08%
16,Cc1ccc(OCC(=O)Oc2ccccc2[N+](=O)[O-])cc1,0.05%
17,Cc1nn(C(=O)c2ccoc2C)c(N)c1-c1ccccc1,3.82% (active)
18,CN(C)CCN(C(=O)C1=COCCO1)c1nc2ccc(Cl)cc2s1,4.61% (active)
19,Cc1sc2nc(SCC(=O)c3ccc(O)c(O)c3)n(Cc3ccco3)c(=O)c2c1C,-0.17%

row,SMILES,inhibition
1,FC(F)(F)Oc1ccc(-c2cn3cccnc3n2)cc1,1.35%
2,Cc1cc2oc(C(=O)Nc3c(C)n(C)n(-c4ccccc4)c3=O)c(C)c2cc1Cl,-0.22%
3,CC(=O)Nc1nc2ncccn2c1-c1ccc(C(F)(F)F)cc1,-0.41%
4,COc1ccc2c(C(C)c3ccc(N)cc3)cn(C)c2c1 (stereo unspecified),0.02%
5,Cc1cc(NC(=O)COc2ccccc2C#N)no1,4.34% (active)
6,CCn1c(SCC(C)=O)nc2sc3c(c2c1=O)CCCC3,-0.04%
7,O=C(CCc1nnc2ccc(NCc3ccco3)nn12)Nc1cc(F)ccc1F,1.27%
8,O=C(CSc1nc2sc3c(c2c(=O)n1-c1ccccc1)CCCC3)NN=Cc1ccc(OCc2ccccc2)cc1,0.1%
9,Nc1nc2c(ncn2[C@@H]2O[C@H](C(=O)N[C@H](Cc3ccccc3)C(=O)NCC3CCCCC3)[C@@H](O)[C@H]2O)c(=O)[nH]1,1.02%
10,N#Cc1ccc(-c2nc3cc(C#N)c(C#N)cc3nc2-c2ccccc2)cc1C#N,-0.36%
11,COc1ccc(C(=O)CSc2nnc(NC(=O)C3CC(=O)N(c4cccc(OC)c4)C3)s2)cc1 (stereo unspecified),-0.22%
12,Cc1ccc(NC(=O)c2cc(C)nn2-c2ccccc2)c(C)c1,-0.54%
13,CN1OC[C@@H]2CN[C@H](c3ccc(-c4ccccc4)cc3)C[C@@H]21,5.45% (active)
14,CN1CCN(c2ccc(NC(=O)c3ccc4c(c3)OCCO4)cc2Cl)CC1,4.89% (active)
15,Nn1c(SCC(=O)Nc2ccc(S(N)(=O)=O)cc2)nnc1-c1n[nH]c2c1CCC2,0.11%
16,Cc1ccccc1Nc1nc(N)nc(CSc2ccccc2)n1,6.39% (active)
17,CCOc1ccc2cc(C#N)c(SCC(=O)OC)nc2c1,3.71% (active)
18,NS(=O)(=O)c1cc(C(=O)NCCOc2ccccc2)c(Cl)cc1Cl,0.12%
